The record followed here is PubChem BioAssay (EPA / NIEHS).

Each structure is given as a SMILES string. “And” between values parts separate entries of the source, which are not always exact repeats. Equal values may be shown once. Records with an inconclusive call do not appear. Some structures have more than one record in an assay (separate samples or runs), and their calls can disagree. The source made the active and inactive calls. The calls were made as follows: active = hit-call score of the fitted dose curve at least 0.9, where 1 is the maximum; inconclusive = response in the unintended direction; inactive = score below 0.9.

By AC50 is commonly meant the concentration at which the activity in the assay is half-maximal.

Chain of Androgen Receptor/SRC-1 Co-activator, AR (gene 367) (P10275 whole entry, looked up, the tested form may be a part): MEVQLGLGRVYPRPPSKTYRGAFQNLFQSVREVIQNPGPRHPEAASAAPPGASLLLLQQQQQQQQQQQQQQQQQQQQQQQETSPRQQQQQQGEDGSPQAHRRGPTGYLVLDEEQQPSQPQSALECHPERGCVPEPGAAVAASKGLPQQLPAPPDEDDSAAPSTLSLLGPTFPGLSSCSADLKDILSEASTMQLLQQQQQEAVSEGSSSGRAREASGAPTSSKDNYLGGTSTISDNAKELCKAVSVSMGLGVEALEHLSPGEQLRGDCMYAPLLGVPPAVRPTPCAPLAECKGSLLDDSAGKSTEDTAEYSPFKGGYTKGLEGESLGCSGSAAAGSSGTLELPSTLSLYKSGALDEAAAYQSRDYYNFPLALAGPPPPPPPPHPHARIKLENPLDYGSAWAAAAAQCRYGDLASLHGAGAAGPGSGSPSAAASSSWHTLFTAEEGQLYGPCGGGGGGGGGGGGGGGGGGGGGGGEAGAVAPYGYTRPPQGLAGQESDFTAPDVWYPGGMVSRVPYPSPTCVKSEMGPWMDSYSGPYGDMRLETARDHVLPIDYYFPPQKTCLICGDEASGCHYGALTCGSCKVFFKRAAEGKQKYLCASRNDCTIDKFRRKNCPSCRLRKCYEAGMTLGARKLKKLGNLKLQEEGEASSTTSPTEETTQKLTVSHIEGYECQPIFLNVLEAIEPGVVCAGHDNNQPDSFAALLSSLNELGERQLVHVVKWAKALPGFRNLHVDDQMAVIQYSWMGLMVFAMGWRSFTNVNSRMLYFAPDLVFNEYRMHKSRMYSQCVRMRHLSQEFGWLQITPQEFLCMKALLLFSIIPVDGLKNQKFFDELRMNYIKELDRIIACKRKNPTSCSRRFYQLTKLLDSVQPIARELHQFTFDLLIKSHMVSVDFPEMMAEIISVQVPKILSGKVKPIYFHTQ
Chain of rat Mineralocorticoid Receptor (MR), Nr3c2 (gene 25672) (P22199 whole entry, looked up): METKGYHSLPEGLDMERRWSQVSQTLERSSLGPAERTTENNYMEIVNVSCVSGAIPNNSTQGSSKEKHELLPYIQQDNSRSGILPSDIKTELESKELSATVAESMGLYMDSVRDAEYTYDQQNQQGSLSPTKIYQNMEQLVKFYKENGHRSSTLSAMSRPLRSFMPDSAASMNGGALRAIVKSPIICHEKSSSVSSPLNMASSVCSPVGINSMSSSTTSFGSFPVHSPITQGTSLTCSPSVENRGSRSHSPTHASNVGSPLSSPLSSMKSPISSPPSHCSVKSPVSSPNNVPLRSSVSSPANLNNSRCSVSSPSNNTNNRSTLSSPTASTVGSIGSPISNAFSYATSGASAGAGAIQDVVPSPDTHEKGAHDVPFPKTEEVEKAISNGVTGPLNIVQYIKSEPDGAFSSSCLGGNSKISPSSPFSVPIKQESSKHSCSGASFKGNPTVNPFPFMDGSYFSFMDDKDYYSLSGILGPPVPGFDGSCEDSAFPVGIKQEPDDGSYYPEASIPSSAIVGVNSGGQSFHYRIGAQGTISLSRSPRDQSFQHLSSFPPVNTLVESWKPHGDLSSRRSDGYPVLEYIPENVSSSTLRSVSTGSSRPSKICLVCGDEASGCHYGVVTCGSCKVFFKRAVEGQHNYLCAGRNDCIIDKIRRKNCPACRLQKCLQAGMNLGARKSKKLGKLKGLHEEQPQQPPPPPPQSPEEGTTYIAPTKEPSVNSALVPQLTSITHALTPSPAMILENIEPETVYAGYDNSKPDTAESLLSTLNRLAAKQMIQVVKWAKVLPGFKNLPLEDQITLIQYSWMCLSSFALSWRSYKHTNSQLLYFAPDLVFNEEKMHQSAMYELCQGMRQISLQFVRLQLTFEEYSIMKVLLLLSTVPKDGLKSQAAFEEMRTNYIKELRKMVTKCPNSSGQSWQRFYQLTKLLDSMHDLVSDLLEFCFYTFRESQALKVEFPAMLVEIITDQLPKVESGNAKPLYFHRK
Chain of human Peroxisome Proliferator-activated Receptor alpha (PPARa), PPARA (gene 5465) (Q07869 whole entry, looked up): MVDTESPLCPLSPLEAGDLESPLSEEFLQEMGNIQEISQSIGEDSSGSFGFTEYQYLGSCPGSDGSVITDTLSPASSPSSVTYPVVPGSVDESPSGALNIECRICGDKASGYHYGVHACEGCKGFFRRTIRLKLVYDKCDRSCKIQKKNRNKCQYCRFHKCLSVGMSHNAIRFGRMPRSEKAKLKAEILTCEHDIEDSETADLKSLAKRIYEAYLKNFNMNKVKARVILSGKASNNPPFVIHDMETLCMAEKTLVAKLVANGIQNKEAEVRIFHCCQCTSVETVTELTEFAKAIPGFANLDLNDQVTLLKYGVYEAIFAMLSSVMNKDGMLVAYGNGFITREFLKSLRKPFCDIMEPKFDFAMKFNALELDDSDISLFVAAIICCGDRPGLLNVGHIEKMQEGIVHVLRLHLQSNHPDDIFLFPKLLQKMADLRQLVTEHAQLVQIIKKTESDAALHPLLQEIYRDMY
Chain of Estrogen receptor (Homo sapiens) + Estrogen receptor beta (Homo sapiens) (P03372 whole entry, looked up, the tested form may be a part): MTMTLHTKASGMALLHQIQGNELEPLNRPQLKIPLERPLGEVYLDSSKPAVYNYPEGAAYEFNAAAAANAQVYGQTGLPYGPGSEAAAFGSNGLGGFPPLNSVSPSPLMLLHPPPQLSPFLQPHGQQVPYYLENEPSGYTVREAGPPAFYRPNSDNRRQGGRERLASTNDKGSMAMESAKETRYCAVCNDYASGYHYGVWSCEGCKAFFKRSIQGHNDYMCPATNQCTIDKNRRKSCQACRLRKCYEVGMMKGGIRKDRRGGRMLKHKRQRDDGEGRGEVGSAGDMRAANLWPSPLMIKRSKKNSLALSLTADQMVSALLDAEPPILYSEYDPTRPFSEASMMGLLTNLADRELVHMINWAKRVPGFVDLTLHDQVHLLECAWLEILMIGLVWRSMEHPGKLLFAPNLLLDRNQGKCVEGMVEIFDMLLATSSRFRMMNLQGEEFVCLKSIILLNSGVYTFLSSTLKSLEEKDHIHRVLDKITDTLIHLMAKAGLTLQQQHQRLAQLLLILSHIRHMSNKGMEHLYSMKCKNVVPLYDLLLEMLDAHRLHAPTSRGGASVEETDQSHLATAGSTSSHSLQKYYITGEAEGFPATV
Chain of Estrogen receptor (Homo sapiens) + Estrogen receptor beta (Homo sapiens) (Q92731 whole entry, looked up, the tested form may be a part): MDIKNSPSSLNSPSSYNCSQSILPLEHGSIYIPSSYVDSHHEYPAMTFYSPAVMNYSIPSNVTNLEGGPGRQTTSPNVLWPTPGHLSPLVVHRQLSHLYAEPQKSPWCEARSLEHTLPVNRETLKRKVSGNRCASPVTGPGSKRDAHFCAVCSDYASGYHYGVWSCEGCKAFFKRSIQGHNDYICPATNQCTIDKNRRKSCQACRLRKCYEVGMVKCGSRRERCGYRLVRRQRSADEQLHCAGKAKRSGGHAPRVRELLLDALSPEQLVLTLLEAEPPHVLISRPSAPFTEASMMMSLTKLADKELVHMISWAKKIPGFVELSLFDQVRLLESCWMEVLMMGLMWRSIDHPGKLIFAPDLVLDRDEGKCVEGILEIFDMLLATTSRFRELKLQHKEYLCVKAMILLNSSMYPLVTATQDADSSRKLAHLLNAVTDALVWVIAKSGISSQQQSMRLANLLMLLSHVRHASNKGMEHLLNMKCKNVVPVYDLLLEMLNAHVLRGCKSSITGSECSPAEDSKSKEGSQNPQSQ

The first experiment concerns the target Androgen Receptor/SRC-1 Co-activator, AR (gene 367) (UniProt P10275). The experiment can be described thus: OT_AR_ARSRC1_0480: Odyssey Thera (OT) 8-hour HEK293T Protein-Complementation Assay for Androgen Receptor/SRC-1 Co-activator (AID 2283354).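 Also: hits raise the complementation signal above DMSO so AC50 marks enhancers.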 Summed up:
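After 8 h dosing, stably expressing HEK293T cells with split-Venus AR/SRC-1 fusions were imaged (488, 635nm). The 488nm N/C ratio per image gave the endpoint, analysed in the positive direction against DMSO.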
Take `CC(C)(c1ccc(O)cc1)c1ccc(O)cc1`: the compound was classed as inactive.
Still for that read-out and setting: the value for `O=C(c1ccccc1)C1CCCCC1` was “inactive”; that for `CCCCOCCOCCOCc1cc2c(cc1CCC)OCO2` was “inactive”.
`N#CSCSc1nc2ccccc2s1`: the AC50 was 21.9 µM (active).
Regarding `CC1(C)C(C=C(Cl)Cl)C1C(=O)OCc1cccc(Oc2ccccc2)c1` (configuration not stated), the call was inactive.
On to `CCCN(CCC)C(=O)SCC`, for which the compound was called inactive.
Consider `O=C(c1ccc(O)cc1O)c1ccc(O)cc1O`, for which the AC50 is 11.1 µM (active) and 8.01 µM (active) and 9.37 µM (active).
As to `CCOC(=O)COc1cc(-n2ncc(C(F)(F)F)c(C)c2=O)c(F)cc1Cl`, the outcome was inactive.
`Cc1nn(C)c(Oc2ccccc2)c1C=NOCc1ccc(C(=O)OC(C)(C)C)cc1`: the outcome was inactive.
Still for that read-out and setting: with `C[C@]12CC[C@@H]3c4ccc(O)cc4C[C@@H](CCCCCCCCCS(=O)CCCC(F)(F)C(F)(F)F)[C@H]3[C@@H]1CC[C@@H]2O` (some centres not stated) the entry was “inactive”.

The next experiment has as its target rat Mineralocorticoid Receptor (MR), Nr3c2 (gene 25672) (UniProt P22199). Description: NVS_NR_rMR: NovaScreen (NVS) Nuclear Receptor Binding Assay for rat Mineralocorticoid Receptor (MR) (AID 2283355). An outline of the steps:
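Single-concentration duplicate screen (25 uM) of radioligand binding in adrenalectomized rat brain supernatant; scintillation detection 24 h after dosing. Positive and negative controls ran on each plate, and confirmed actives went to concentration-response.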
On to `CC(C)(c1ccc(O)cc1)c1ccc(O)cc1`, for which the AC50 is 12.1 µM (active) and the call was inactive.
`S=C(S)NCCNC(=S)S.[Mn+2].[S-]C([S-])=NCCN=C([S-])[S-].[Zn+2]`: the compound was called inactive.
Same read-out and setting: with `CCCN(CCC)C(=O)SCC` the entry was “inactive”.
In the case of `C#C[C@]1(O)CC[C@H]2[C@@H]3CCC4=CC(=O)CC[C@@H]4[C@H]3CC[C@@]21CC`, the AC50 is 0.0945 µM (active).

The next experiment concerns the target Estrogen receptor (Homo sapiens) + Estrogen receptor beta (Homo sapiens) (UniProt P03372+Q92731). Description: OT_ER_ERaERb_1440: Odyssey Thera (OT) 24-hour HEK293T Protein-Complementation Assay for Estrogen Receptor-alpha/-beta Homodimer (AID 2283356).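 Also: heteromer of ER alpha and ER beta binding domains; hits raise reporter fluorescence and both agonists and antagonists give an increase.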 Summed up:
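HEK293T stably expressing a PCA of ER alpha LBD (aa 310-547) and ER beta LBD (aa 263-489). After 24 h compound exposure, mean fluorescence intensity in nucleus (agonists) or nucleus and cytoplasm (antagonists) measured by laser scanning cytometry versus vehicle.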
For `CCCCC(CC)CN1C(=O)C2C3C=CC(C3)C2C1=O` (configuration not stated), the outcome was inactive.
For `CC(C)CCCCCCc1ccc(O)cc1`, the concentration at half-maximal activity (AC50) is 2.25 µM (active) and 2.44 µM (active).
Take `COC(=O)c1ccccc1C(=O)O`: the result was inactive.
The same measure, in the same setting: with `C[C@]12C[C@H](O)[C@H]3[C@@H](CCC4=CC(=O)CC[C@@]43C)[C@@H]1CC[C@@H]2C(=O)CO` the entry was “inactive”; with `CC(=O)[C@H]1CC[C@H]2[C@@H]3CCC4=CC(=O)CC[C@]4(C)[C@H]3CC[C@]12C`, “inactive”.
For the compound `N#CSCSc1nc2ccccc2s1`, the outcome was inactive.
As for `CCOC(=O)c1ccc(O)cc1`, the half-maximal activity concentration (AC50) is 32.2 µM (active) and 26.9 µM (active) and 26.8 µM (active); the outcome was inactive.
Turning to `COc1c(Cl)ccc(Cl)c1C(=O)O`, the result was inactive.
The same measure, in the same setting: the value for `CCCN(CCC)C(=O)SCC` was “inactive”.
As to `O=C(c1ccc(O)cc1O)c1ccc(O)cc1O`, the half-maximal activity concentration (AC50) is 12.6 µM (active) and 8.31 µM (active) and 9.09 µM (active).
As to `CC(=O)S[C@@H]1CC2=CC(=O)CC[C@]2(C)[C@H]2CC[C@@]3(C)[C@@H](CC[C@@]34CCC(=O)O4)[C@H]12`, the result was inactive.
Still for that read-out and setting: with `CCOC(=O)COc1cc(-n2ncc(C(F)(F)F)c(C)c2=O)c(F)cc1Cl` the entry was “inactive”.
On to `Cc1nn(C)c(Oc2ccccc2)c1C=NOCc1ccc(C(=O)OC(C)(C)C)cc1`, for which the result was inactive.

The target of the next experiment is Estrogen receptor beta (Homo sapiens) (UniProt Q92731). The experiment can be described thus: OT_ER_ERbERb_0480: Odyssey Thera (OT) 8-hour HEK293T Protein-Complementation Assay for Estrogen Receptor-beta/-beta Homodimer (AID 2283357).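 Also: active means signal gain over DMSO baseline.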 An outline of the steps: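 Fluorescence gain from complemented reporter fragments on ER-beta LBD homodimer in HEK293T was quantified against DMSO controls after 8 h treatment, fixation in 4% formaldehyde and Draq5 staining.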
Chain of Estrogen receptor beta (Homo sapiens) (Q92731 whole entry, looked up, the tested form may be a part): as above
As for `CCCCC(CC)CN1C(=O)C2C3C=CC(C3)C2C1=O` (configuration not stated), the compound was called inactive.
In the case of `CC(C)CCCCCCc1ccc(O)cc1`, the half-maximal activity concentration (AC50) is 836 nM (active) and 1.48 µM (active) and 1.04 µM (active).
Regarding `COC(=O)c1ccccc1C(=O)O`, the compound was called inactive.
The same measure, in the same setting: the value for `CCCCOCCOCCOCc1cc2c(cc1CCC)OCO2` was “inactive”; that for `C[C@]12C[C@H](O)[C@H]3[C@@H](CCC4=CC(=O)CC[C@@]43C)[C@@H]1CC[C@@H]2C(=O)CO` was “inactive”.
For `C=CCOC(Cn1ccnc1)c1ccc(Cl)cc1Cl` (configuration not stated), the compound was called inactive.
Same read-out and setting: the value for `CC(=O)[C@H]1CC[C@H]2[C@@H]3CCC4=CC(=O)CC[C@]4(C)[C@H]3CC[C@]12C` was “inactive”.
The same measure, in the same setting: with `N#CSCSc1nc2ccccc2s1` the entry was “inactive”.
As to `CCOC(=O)c1ccc(O)cc1`, the AC50 is 27.8 µM (active) and 33.1 µM (active) and 31.7 µM (active); the call was inactive.
As to `COc1c(Cl)ccc(Cl)c1C(=O)O`, the result was inactive.
`c1ccc(Nc2ccccc2)cc1`: the AC50 was 50.8 µM (active).
Take `CCCN(CCC)C(=O)SCC`: the compound was called inactive.
For `O=C(c1ccc(O)cc1O)c1ccc(O)cc1O`, the AC50 is 1.6 µM (active) and 1.63 µM (active) and 1.4 µM (active).
Take `CC(=O)S[C@@H]1CC2=CC(=O)CC[C@]2(C)[C@H]2CC[C@@]3(C)[C@@H](CC[C@@]34CCC(=O)O4)[C@H]12`: the compound was classed as inactive.
For the compound `Cc1nn(C)c(Oc2ccccc2)c1C=NOCc1ccc(C(=O)OC(C)(C)C)cc1`, the compound was called inactive.
Same read-out and setting: with `S=C([S-])NCCNC(=S)[S-].[Mn+2]` the entry was “inactive”.

The next experiment concerns the target human Peroxisome Proliferator-activated Receptor alpha (PPARa), PPARA (gene 5465) (UniProt Q07869). The experiment can be described thus: NVS_NR_hPPARa: NovaScreen (NVS) Nuclear Receptor Binding Assay for human Peroxisome Proliferator-activated Receptor alpha (PPARa) (AID 2283359).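 Also: activity means loss of TR-FRET signal versus DMSO baseline.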 Summed up:
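One-hour incubation, cell-free extracted protein, TR-FRET binding readout; signal loss vs DMSO scored. Screen: 25 uM duplicates, confirmatory dose series for actives.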
Take `CC(C)(c1ccc(O)cc1)c1ccc(O)cc1`: the AC50 is 105 nM (active).
As to `O=C(c1ccccc1)C1CCCCC1`, the compound was classed as inactive.
Same read-out and setting: the value for `CC(C)CCCCCCc1ccc(O)cc1` was “inactive”.
In the case of `C=CCOC(Cn1ccnc1)c1ccc(Cl)cc1Cl` (configuration not stated), the compound was called inactive.
Still for that read-out and setting: with `CCOC(=O)c1ccc(O)cc1` the entry was “inactive”.
On to `S=C(S)NCCNC(=S)S.[Mn+2].[S-]C([S-])=NCCN=C([S-])[S-].[Zn+2]`, for which the AC50 is 12500 nM (active) and the compound was called inactive.
Regarding `N[C@@H](Cc1cc(I)c(Oc2ccc(O)c(I)c2)c(I)c1)C(=O)O`, the AC50 is 27.3 µM (active) and 20 µM (active); the call was inactive.

Another experiment deals with PGR (gene 5241) (UniProt P06401). Description: NVS_NR_hPR: NovaScreen (NVS) Nuclear Receptor Binding Assay for human Progestron Receptor (PR) (AID 2283360).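 Also: active means loss of bound radioligand signal versus DMSO baseline.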 An outline of the steps: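 Cell-free radioligand binding using receptor protein extracted from T47D cells, read by scintillation counting 18 hours after dosing. Loss of signal relative to DMSO baseline indicates displacement; primary screen single concentration 25 uM in duplicate, actives followed in concentration series.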
Chain of PGR (gene 5241) (P06401 whole entry, looked up): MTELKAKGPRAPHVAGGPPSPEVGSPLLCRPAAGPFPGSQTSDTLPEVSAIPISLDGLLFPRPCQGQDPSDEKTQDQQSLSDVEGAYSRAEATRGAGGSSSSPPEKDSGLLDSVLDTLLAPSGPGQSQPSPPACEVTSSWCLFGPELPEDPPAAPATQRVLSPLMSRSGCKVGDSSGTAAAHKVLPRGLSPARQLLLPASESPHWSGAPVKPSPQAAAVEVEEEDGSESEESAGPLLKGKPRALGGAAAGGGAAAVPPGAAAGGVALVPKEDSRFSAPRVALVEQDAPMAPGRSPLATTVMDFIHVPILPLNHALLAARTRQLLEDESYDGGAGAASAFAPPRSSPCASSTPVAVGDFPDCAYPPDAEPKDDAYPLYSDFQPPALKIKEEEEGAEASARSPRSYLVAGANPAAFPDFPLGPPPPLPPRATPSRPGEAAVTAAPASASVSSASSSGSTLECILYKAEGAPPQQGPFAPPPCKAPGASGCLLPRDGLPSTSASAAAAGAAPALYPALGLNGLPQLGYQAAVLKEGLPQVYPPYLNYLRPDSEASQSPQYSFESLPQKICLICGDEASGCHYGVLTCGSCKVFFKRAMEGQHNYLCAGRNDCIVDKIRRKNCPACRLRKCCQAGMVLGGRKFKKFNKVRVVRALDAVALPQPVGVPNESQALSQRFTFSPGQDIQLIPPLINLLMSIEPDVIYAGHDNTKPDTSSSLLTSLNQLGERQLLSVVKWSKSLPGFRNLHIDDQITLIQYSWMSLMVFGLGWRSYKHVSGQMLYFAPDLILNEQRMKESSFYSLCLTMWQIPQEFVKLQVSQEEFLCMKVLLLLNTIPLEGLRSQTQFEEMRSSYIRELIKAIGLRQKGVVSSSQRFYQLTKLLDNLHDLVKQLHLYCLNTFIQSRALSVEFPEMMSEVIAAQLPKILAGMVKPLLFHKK
Turning to `CC(C)(c1ccc(O)cc1)c1ccc(O)cc1`, the AC50 is 11.2 µM (active) and 8.49 µM (active); the compound was classed as inactive.
Consider `CCCCC(CC)CN1C(=O)C2C3C=CC(C3)C2C1=O` (configuration not stated), for which the outcome was inactive.
Same read-out and setting: the value for `CCCCOCCOCCOCc1cc2c(cc1CCC)OCO2` was “inactive”.
`C[C@]12C[C@H](O)[C@H]3[C@@H](CCC4=CC(=O)CC[C@@]43C)[C@@H]1CC[C@@H]2C(=O)CO`: the AC50 is 0.403 µM (active).
Turning to `N#CSCSc1nc2ccccc2s1`, the outcome was inactive.
Take `c1ccc(Nc2ccccc2)cc1`: the compound was called inactive.
Still for that read-out and setting: the value for `CC1(C)C(C=C(Cl)Cl)C1C(=O)OCc1cccc(Oc2ccccc2)c1` (configuration not stated) was “inactive”; that for `CCCN(CCC)C(=O)SCC` was “inactive”.
Turning to `O=C(c1ccc(O)cc1O)c1ccc(O)cc1O`, the AC50 was 11.2 µM (active).
For `Cc1nn(C)c(Oc2ccccc2)c1C=NOCc1ccc(C(=O)OC(C)(C)C)cc1`, the compound was classed as inactive.
As to `Oc1ccc(C(c2ccc(O)cc2)C(Cl)(Cl)Cl)cc1`, the AC50 was 6.82 µM (active).
